Reference: the OligoGym collection

target: DNAJC8; assay: pooled miR-30 sensor sort-seq; sequence = guide strand; details: shRNA

Sequence	sensor-assay potency score (higher = more potent)
TTTCTTGAGCTTCAATCTCTTC	-0.98
TTTCACAGTGTGTTCCACGTAT	0.15
TTGGCTTGGAAGTTTCGCCAGC	-0.414
TTGAGCTTCAATCTCTTCTTCC	0.0915
TGTAACTTCAGGATCTATCTGA	0.809
TTTTTCTTGAGCTTCAATCTCT	0.129
TTGTCGTTTCCTTTCATGCATC	-1.33

target: DNAL4; assay: as above; details: shRNA

Sequence	sensor-assay potency score (higher = more potent)
TAGAGGAGGTTCTTCACCTCGT	0.0799
ATAATCAGCCTCATCTTTCTTC	0.738
TCTCTTTGATCATCTTGGCGGC	-0.315
ATTGTCTCTTTGATCATCTTGG	0.417
TTGTCTCTTTGATCATCTTGGC	-0.232
TCTGCAGTCGCTTATAATCAGC	-1.4
TCTTTGATCATCTTGGCGGCGC	-0.0929
TCGTGGGTGATCTCAAACCCAA	-1.47
TATATAAATAAGACCGCTGTGT	-0.264
ACTTCTTGTCCATTGTCTCTTT	-0.545
TTGTTGTTGGAGAATTTCTCAC	-0.596

target: DNASE2B; assay: as above; details: shRNA

Sequence	sensor-assay potency score (higher = more potent)
ATAATCATAGCCTTCTTCCGGA	0.631
TTGGTGTGTCCATACTTTCTGC	-0.698
TCTAGTTGTAGAGTCTAGGTAC	0.705
TTGAACTCTGTTCCACAGCAGT	-0.963
TAACAAGTGTGTCTTCAGCCGT	-0.785
TTTTATATTGTAGACATGGTAA	-1.07
TTTAATTGCTTTTATATTGTAG	-0.233
TACTCTTAGAGGCATATGCTTC	-0.938
TAGGTCTCCAATACATGTCCAG	-0.704
TATAGCTGTTGTAATGTCCTTC	0.757
TTGTATATTAGATAGGCTGTGT	0.0611
TTCTGTTAACAAGTGTGTCTTC	-0.13

target: DNMT3L; assay: as above; details: shRNA

Sequence	sensor-assay potency score (higher = more potent)
TTGGTACCCGTCATCGTCGTAC	-0.554
TTGAAATATTCTCTTAGGGGGA	-0.387
TGTGACATCAACCACATGCTTC	-0.297
TGAACCTGGAGACTTCCGCAGC	-0.928
AACTGGAACAGGTACCAGCTGG	-0.764
TGGAACTGGAACAGGTACCAGC	-1.35
AATACTTGAAATATTCTCTTAG	0.0137
TATATTTCGCTGGTTAGCCTTG	-0.491
ATGTCTTCTATATTTCGCTGGT	-0.668
TTCTGTTGAAAAATACTTGAAA	-0.77
